Screening results: PubChem BioAssay, National Center for Advancing Translational Sciences (NCATS)
NPC1 prom act = activates the NPC1 promoter; Huh7 NPC1 promoter luciferase reporter, 24 h; Potency, µM (highest dose often 9.22 µM), inactives show at the top dose activation, actives largely listed as activators; 2.4% of 320,000 active; note: % of control where 0% means no effect; nearly all actives have a fitted effect of over 60% in size
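Huh7 reporter cells (NPC1 promoter driving luciferase) are dosed with compound for 24 h at 37 °C, 5% CO2; luciferase detection reagent is then added and luminescence measured after 10 min at ambient temperature.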
FLuc counter = firefly luciferase modulation, counter-screen for miR-21 project; P08659; Potency, µM (top dose mostly 57.5 µM), for inactives: top-dose activity change, negative = inhibition, most hits filed as inhibitors; 6.9% of 360,000 active; purified FLuc, Km substrates, luminescence inhibition;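 note: plate controls were vehicle for no effect and reference inhibitor for full effect; nearly all actives have a fitted effect of over 55% in size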
Target sequence (P08659 whole entry, looked up): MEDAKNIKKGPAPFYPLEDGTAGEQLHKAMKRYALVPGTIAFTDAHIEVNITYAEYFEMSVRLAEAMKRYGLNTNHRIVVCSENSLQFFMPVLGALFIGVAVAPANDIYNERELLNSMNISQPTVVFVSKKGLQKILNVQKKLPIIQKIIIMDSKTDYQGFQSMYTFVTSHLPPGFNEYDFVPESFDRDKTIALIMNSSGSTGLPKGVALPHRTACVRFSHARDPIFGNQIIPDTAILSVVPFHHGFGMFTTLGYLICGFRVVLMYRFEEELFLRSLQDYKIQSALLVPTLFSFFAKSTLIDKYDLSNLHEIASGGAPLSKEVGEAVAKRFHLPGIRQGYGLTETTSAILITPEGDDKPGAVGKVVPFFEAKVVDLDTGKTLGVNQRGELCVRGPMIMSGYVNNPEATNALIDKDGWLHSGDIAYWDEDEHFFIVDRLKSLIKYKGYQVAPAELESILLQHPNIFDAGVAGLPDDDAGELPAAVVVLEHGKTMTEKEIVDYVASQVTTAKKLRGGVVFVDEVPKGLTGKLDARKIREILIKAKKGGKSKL
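Purified P. pyralis luciferase, 10 nM final, with Km-level 10 uM D-luciferin and 10 uM ATP in 50 mM Tris acetate pH 7.5, 10 mM Mg acetate, 0.01% Tween-20, 0.05% BSA; 6-point qHTS titration about 60 µM downward; luminescence read.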
p53 reactivation = restores transcriptional activity of mutant p53 | AID 504706 | H1299 p53-A138V BP100-luciferase reporter, luminescence, 24 h | 0.063% of 320,000 active | Potency, µM (titrated, usually from 92.2 µM), without a hit: at the highest dose activity change, positive = activation, actives largely listed as activators; note: % of control where 0% means no effect; nearly all actives have a fitted effect of over 45% in size
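H1299 (p53-null), stable ts p53-A138V + BP100-Luc; 1000 cells/well, Opti-MEM/10% FBS; cpd 4 pt, 1:5; 24 h, 37 deg C, 5% CO2; detection reagent 10 min RT; luminescence.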
SMN2 splice enh = increases expression of the SMN2 splice variant; HEK293 SMN2-luciferase splicing reporter, luminescence, 30-36 h; Potency, µM (top dose mostly 46.1 µM), without a hit: at the highest dose activity change, positive = activation, most hits filed as activators; 2.8% of 210,000 active; note: % of control where 0% means no effect; nearly all actives have a fitted effect of over 55% in size
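HEK293 cells carry an SMN2 minigene-luciferase reporter in which exon 7 inclusion puts luciferase in frame. Cells were seeded at 2000 cells/well, attached for 10-12 hours, then exposed to compounds for 30-36 hours at 37C before ONE-Glo luminescence.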
Rab9 prom act = Rab9 promoter activation; 2.8% of 320,000 active; AID 485297; Huh7 Rab9 promoter-luciferase reporter, luminescence, 24 h; Potency, µM (highest dose often 9.22 µM), for the others: top-dose activation, negative = inhibition, hits mostly activators; note: % of control where 0% means no effect; nearly all actives have a fitted effect of over 60% in size
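Cells were plated at 1500 per well in reduced-serum medium with 10% FBS and left 2 h. Compound in DMSO was then added for 24 h at 37 °C. Reporter signal was read by luminescence after 10 min with luciferase detection reagent.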
ELG1 genotoxic = genotoxicity induction in ELG1-luciferase HEK293T cells. HEK293T ELG1-luciferase reporter, luminescence, 16 h. Potency, µM (highest dose often 46 µM), inactives show at the top dose activity change, positive = activation, actives largely listed as activators. 1.3% of 330,000 active. AID 504466; note: % of control where 0% means no effect; nearly all actives have a fitted effect of over 60% in size
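ELG1-luciferase HEK293T cells, 2,000/well; compound pinned in; 16 hr, 37 °C, 5% CO2; ONE-Glo, 30 min RT; luminescence on CCD imager.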
* = called active by the depositor; ? = inconclusive; · = not tested or not shown; [ ] = dose if it differs, or a comment. Shown are actives, neighbours in structure and some others; about 7.3% of the full set was active somewhere. Calls come from the whole dose curve; as a rule, active = well fitted curve in the direction sought with a large enough effect; inconclusive = small, poorly fitted or top-dose-only effect, or another doubt; inactive = no such curve, though single readings can be large; an effect the other way counts as inactive or inconclusive. Potency is the fitted concentration of half-maximal effect.

SMILES	NPC1 prom act	FLuc counter	p53 reactivation	SMN2 splice enh	Rab9 prom act	ELG1 genotoxic
CCc1nn2c(-c3ccco3)ccnc2c1-c1ccc(F)cc1	·	11µM*	·	-4%	·	·
Cc1c2ccccc2nc2c(F)c(NCCO)c(F)c(F)c12	3%	21µM*	?	25%	22%	?
Cc1ccc(/C(N)=N/OC(=O)c2ccc(Cl)cc2Cl)cc1	3.2µM*	1.1µM*	?	11µM*	2.5µM*	?
CCOC(=O)c1c(C)oc2nc(C)nc(NCCc3ccc(OCC)c(OCC)c3)c12	·	-11%	·	·	·	·
O=C(CSc1ccc(Cl)cc1)c1ccco1	0%	?	12%	13%	8%	20%
Cc1ccnc(NC(=O)C2CC(=O)N(Cc3ccccc3)C2)c1 (stereo unspecified)	-2%	6µM*	8%	·	-5%	3.3µM*
O=C(CCSc1ccc(Cl)cc1)c1ccco1	-2%	21µM*	-16%	·	-2%[1.84 µM]	-9%
COc1cc(Br)cc(/C=C/c2ccc3cccc(O)c3n2)c1OC	-1%	?	-5%	·	2%[1.84 µM]	-4%
COCCN(CCOC)C(=O)c1ccc(SCc2ccc(C)cc2)c([N+](=O)[O-])c1	0%	-4%	21%	-13%	-5%	1%
O=C(N=C1N=C2C=CC(Br)=CN2Cc2ccccc21)c1ccc([N+](=O)[O-])cc1[N+](=O)[O-]	3.5µM*	12µM*	?	·	3.5µM*	?
COc1ccc(C(=O)Nc2ccc3ccccc3c2)cc1OC	2.8µM*	9.5µM*	·	·	?	?
CCCn1ccc2c(OCC(=O)NCc3ccccc3Cl)cccc2c1=O	·	-6%	·	·	·	·
COc1ccc(CN(C(=O)c2oc3cc(C)c(C)cc3c2C)C2CCS(=O)(=O)C2)cc1OC (stereo unspecified)	-9%	4%	-28%	·	-13%	-4%
COc1cccc(CNC(=O)c2nn(-c3ccc(C)cc3)c(=O)c3c2c2ccccc2n3C)c1	·	2%	·	2%	·	·
Fc1cccc(Cl)c1Cn1nnc(-c2ccc3c(c2)OCO3)n1	?	12µM*	?	13µM*	?	?
Cc1c(/C=N/NC(=O)c2cccnc2)c2ccccc2n1Cc1ccccc1	-9%	-5%	1%	-61%	-16%	3%
Cc1cc(C(=O)Nc2nc3c(s2)CCCC3)no1	1.6µM*	4.8µM*	?	?	0.79µM*	0.79µM*
COc1ccc(N2Nc3n[nH]c(N)c3N2)cc1	20%	27µM*	?	?	?	8%
Cc1ccccc1C(=O)NC1CCCCCCC1	2.8µM*	12µM*	3%	·	2.5µM*	16µM*
C/C(=N\NC(=O)c1ccccn1)C12CC3CC(CC(C3)C1)C2	29%	15µM*	7%	9%	?	10%
O=c1c2sc(-c3ccccc3)cc2nc2n1CCCCC2	1.4µM*	2.1µM*	11%	·	0.56µM*	?
Cc1ccc(NC(=O)CCCn2c(=O)c3cccn3c3cccnc32)c(Cl)c1	·	5%	·	·	·	·
Nc1ccc2nc(SCC(=O)Nc3ccc(N4CCOCC4)c(Cl)c3)sc2c1	12%	?	0%	29%	7%	?
O=C(NC1CCCCCCC1)c1ccccc1-c1ccccc1	-5%	3%	-2%	-33%	-7%	-1%
Cc1ccc2scc(N3CCc4ccccc4C3)c(=O)c2c1	·	4.8µM*	·	·	·	·
SMILES	NPC1 prom act	FLuc counter	p53 reactivation	SMN2 splice enh	Rab9 prom act	ELG1 genotoxic
COc1ccc(OC)c(C2C(C(=O)Nc3ccc(C)cc3)=C(C)Nc3nnnn32)c1 (stereo unspecified)	·	-5%	·	·	·	·
COc1ccc(CNc2nc(NCc3ccc(OC)c(OC)c3)n(C(=O)c3cccs3)n2)cc1OC	-3%	11µM*	10%	-2%	-1%	-3%
COc1ccc(NC(=S)c2ccc3ccccc3n2)cc1	3.2µM*	13µM*	?	·	4µM*	?
Cc1ccc(S(=O)(=O)N(C)C)cc1NC(=O)COC(=O)/C=C/c1ccc2c(c1)OCO2	-1%	21µM*	-1%	3%	1%	0%
CCc1cccc(-n2nnc(-c3nc(-c4cccs4)no3)c2N)c1	·	-13%	·	·	·	·
O=C(N/N=C\c1ccncc1)c1ccc(Br)s1	-4%	15µM*	-10%	·	5%	9%
c1ccc2cc(CSCc3nc4ccccc4[nH]3)ccc2c1	-1%	?	23%	-43%	-6%	?
C[C@@H](NC(=O)[C@@H]1Cc2ccccc2CN1)C(=O)Nc1ccc2c(c1)OCCO2	30%	21µM*	?	·	27%	?
C/C(=N/Oc1nc(C)cc(C)n1)c1ccc(F)cc1	17%	?	?	-19%	8%	5%
N#Cc1c(SCC(=O)Nc2nc3ccc(Br)cc3s2)sc2c(O)cc(=O)[nH]c12	26%	?	13%	·	26%	0%
O=C(NCCc1ccccc1)C1=COCCO1	2.5µM*	17µM*	?	·	3.2µM*	?
O=C(O)c1ccc(Nc2cnc3ccccc3n2)cc1	?	13µM*	11%	229%	2.8µM*	?
O=C(CNC(=O)c1ccc(Br)o1)Nc1ccc(N2CCCCCC2)cc1	-4%	?	23%	·	-1%	3%
COc1ccc(Cl)cc1C(=O)Nc1ccc(NC(=O)c2ccco2)cc1	0%	1%	-5%	-3%	1%	5%
Cc1cccc(CCNC(=O)c2sc3nc4n(c(=O)c3c2C)CCCC4)c1	·	13µM*	·	·	·	·
Cc1ccccc1OCC(=O)OCc1cc(=O)n2nc(C3CCCCC3)sc2n1	·	-3%	·	·	·	·
Cc1ccc(C(=O)c2coc3ccc(O)cc23)cc1	?	1.1µM*	35%	·	20%	?
Cc1ccc(Cn2c(CNC(=O)Cc3cccc([N+](=O)[O-])c3)nc3cccnc32)cc1	·	-5%	·	·	·	·
O=c1c2c3c(sc2nc2n1CCCCC2)CCCC3	?	19µM*	?	?	?	23µM*
Cc1ccc(C2NC(=O)NC3=C2CCc2ccccc23)cc1 (stereo unspecified)	?	3µM*	?	-23%	18%	?
O=C(O)c1c2c(nc3ccccc13)/C(=C/c1ccccc1[N+](=O)[O-])CCC2	-4%	?	4%	·	4%	14%
C=CCNc1ncnc2c1[nH]c1ccc(Cl)cc12	5%	12µM*	18%	-80%	30%	?
COC1CCN(C(=O)C2CCC(=O)N(C3CCCCCC3)C2)CC1 (stereo unspecified)	?	17µM*	?	·	?	?
